Laboratory results from PubChem BioAssay (Tox21).
Records with an inconclusive call do not appear. Calls of active or inactive are those of the source. Unless noted, the call rests on the fitted dose curve; in most records, active means well fitted curve in the direction sought with a large enough effect in the repeat runs; inconclusive means weak or mixed curves; inactive means no such curve, though single readings can be large; an effect the other way counts as inactive or inconclusive.

What was measured:
[1] = qHTS assay to identify small molecule antagonists of the estrogen related receptor (ERR) signaling pathway - cell viability counter screen (AID 1224818);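 further: series mostly up to about 46 µM; viability measured after 17.5 h of compound exposure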
Summary of the method: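 ERR reporter cells plated 6 h at 37 C/5% CO2, then compounds in DMSO pin-transferred and incubated 17.5 h at 37 C. Viability read as CellTiter-Fluor fluorescence after 30 min at 37 C.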

[2] = qHTS assay to identify small molecule antagonists of the estrogen related receptor (ERR) signaling pathway (AID 1224819;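 further: luminescence from an ERR-driven luciferase reporter measured with One-Glo reagent; series mostly up to about 46 µM; nearly all actives have a fitted effect of over 50% in size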)
Summary of the method: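 ERR reporter cells were plated at 2,000 cells/well and left 6 h at 37 C/5% CO2 before pin-tool transfer of compounds in DMSO. After 18 h at 37 C, One-Glo was added and luminescence was read 30 min later at room temperature.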

[3] = test system: estrogen-related receptor alpha (ERRalpha) with PGC-1alpha coactivator, human; experiment: qHTS assay to identify small molecule antagonists of the estrogen related receptor signaling pathway with the pleiotropic PPARgamma coactivator (PGC) (AID 1224821; calls by dose curve;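 further: series mostly up to about 46 µM; lower luminescence signal means antagonism of PGC/ERR signalling; nearly all actives have a fitted effect of over 50% in size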)
Summary of the method: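 Quantitative HTS for antagonism: PGC/ERR cells received compounds after 6 h attachment and were incubated 18 h at 37 C, with luminescence (One-Glo) as the endpoint.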

[4] = qHTS assay to identify small molecule antagonists of the estrogen related receptor signaling pathway with the pleiotropic PPARgamma coactivator (PGC) cell viability counter screen (AID 1224822; further: series mostly up to about 46 µM)
Summary of the method: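 PGC/ERR cells were seeded at 2,000 cells/well, rested 6 h at 37 C/5% CO2, then given compounds in DMSO by pin tool and incubated 17.5 h at 37 C. Viability came from CellTiter-Fluor fluorescence after 30 min.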

[5] = qHTS assay to identify small molecule agonists of the estrogen related receptor signaling pathway with the pleiotropic PPARgamma coactivator (PGC) (AID 1224823)
Summary of the method: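 Cell-based luciferase assay in the NTP-supplied PGC/ERR line, 2,000 cells/well; 18 h compound exposure at 37 C, luminescence after One-Glo.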

[6] = qHTS assay to identify small molecule agonists of the estrogen related receptor (ERR) signaling pathway (AID 1224820)
Summary of the method: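 Quantitative HTS of the LOPAC library used NTP ERR reporter cells treated 18 h at 37 C. Signal is luminescence after One-Glo addition and a 30 min room-temperature incubation.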

Measured: Potency

CN1CCc2cccc(Cl)c2CC1
inactive: [1] | [2] | [3] | [4]

CCCN(CCC)C1Cc2cc(OC)c(OC)cc2C1
not listed: [6]
inactive: all other assays above

C=CCN1CC[C@]23CCCCC2[C@H]1Cc1ccc(O)cc13 (some centres not stated)
not listed: [6]
inactive: all other assays above

CCCN(CCC)C1CCc2cccc(O)c2C1 (configuration not stated)
not listed: [6]
inactive: all other assays above

CP(=O)(O)C1=CCNCC1
not listed: [6]
inactive: all other assays above

COC(=O)N1CCN(C(=O)Cc2ccc(Cl)c(Cl)c2)C(CN2CCCC2)C1 (configuration not stated)
not listed: [6]
inactive: all other assays above

NC(N)=Nc1ccc2[nH]c3c(c2c1)C[C@@]1(O)[C@H]2Cc4ccc(O)c5c4[C@@]1(CCN2CC1CC1)[C@H]3O5
not listed: [4]
inactive: all other assays above

NCCCP(=O)(O)O
inactive: [1] | [2] | [3] | [4]

COc1ccc2c(c1)C13CCCCC1C(C2)N(C)CC3 (configuration not stated)
inactive: [1] | [2] | [6] | [4]
